39 molecules from PubChem BioAssay (NCI) can be followed below.

Several values for one entry are separate records, joined by “and”; a condition that tells them apart may be missing. Equal values may be shown once. The panel holds about 83,000 compounds, 20% with a hit somewhere; the sample as a whole holds those more often.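 Method: cells in 96-well plates; compound added at one concentration; 48 h incubation; percent growth measured; values under 10 scored active.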 Activity calls are given as the source filed them.

In the first assay the test system is M14 melanoma. Put plainly: NCI-60 one-dose screen, 48 h (100 = growth as untreated, 0 = no growth, -100 = all killed). The note with it: 10 µM. How it is done: Growth inhibition of the M14 human tumor cell line is measured as a screen for anti-cancer activity. Cells are grown in 96 well plates and exposed to the test compound for 48 hours. Compounds are tested at a single concentration, which is 10^-5 M for most compounds. The reported endpoint is percent growth (GI% or GIPRCNT), where numbers from 0 - 100% represent growth inhibition, and numbers from -100% - 0 represent cell death. For example, a value of 40 represents 60% growth inhibition. A value of 0 means no net growth occurred over the course of the experiment. A value of -40 indicates 40% of cells at the beginning of the experiment died by the end of the experiment. A value of -100 means all cells are dead at the end of the experiment.
NCI-60 Human Tumor Cell Lines Screen was performed using the standard one-dose NCI protocol, which is described in more detail at https://dtp.cancer.gov/discovery_development/nci-60/default.htm.
Compounds with GIPRCNT values below 10 were considered active. Activity score was based on GIPRCNT using the following formula: […]
Score is 0 for GIPRCNT values of 100 or above, 50 for GIPRCNT values of 0, and 100 for GIPRCNT values of -100.
Regarding `O=C(Nc1cccc(Br)c1)Oc1cccc2cccnc12`, the growth is 99.4% (inactive).

Still in this assay, the particulars now being: 10 µM unless noted.
Consider `O=C(/C=C/C=C/c1ccccc1)c1ccco1`, for which the growth is 93.9% (inactive).

Turning to `COc1cc(NS(C)(=O)=O)ccc1Nc1c2ccccc2nc2ccccc12`, the growth was 8.39% (active) [middle of 4 runs].

On to `COC(=O)c1nc(=S)[nH]c(C(=O)OC)c1C(=O)c1ccccn1`, for which the growth is 17.9% (inactive).

For the molecule `O=C(Nc1ccccc1)Oc1c(Cl)c(Cl)c(Cl)c(Cl)c1Cl`, the growth is 101% (inactive) and 95.3% (inactive).

In the case of `NC(=S)N/N=C/c1ccc(Cl)s1`, the growth was 105% (inactive).

As for `S=C(N/N=C/c1ccccn1)Nc1ccccn1`, the growth is 0.168% (active).

For the molecule `Cc1ccc2c(ccc3c[n+]4c5ccccc5ccc4n32)c1`, the growth was 2.99% (active).

Turning to `O=C1c2ccccc2C(=O)c2sc(Nc3cccc(Cl)c3)nc21`, the growth was -89.1% (active).

Consider `O=C(CC1(O)C(=O)Nc2c(Cl)ccc(Cl)c21)c1ccc(Cl)cc1Cl` (stereo not given), for which the growth was 89.2% (inactive).

On to `CCCCCCCCCCCCCCCCOP(=O)([O-])OCC[N+](C)(C)C`, for which the growth was -10.6% (active).

`CCC(=O)Sc1ccccc1C(=O)Nc1ccc(Cl)cc1`: the growth was 42.4% (inactive).

Turning to `O=C1NC(=O)/C(=C/C=C/c2ccccc2)S1`, the growth was 12.3% (inactive).

Consider `Cc1ccc2nc(C[n+]3ccc4ccccc4c3)ccc2c1`, for which the growth was 45.8% (inactive).

As for `CCCCCCCCCCCCCCCCN(CC)CC`, the growth was -16.9% (active).

As for `CCCCCCC(C)c1ccccc1O` (stereo not given) (tested in a mixture with another compound), the growth is 111% (inactive).

As for `Oc1c(Cl)c2ccccc2c2ccccc12`, the growth was 108% (inactive).

Consider `Oc1c(Br)c(Br)c(O)c(Br)c1Br`, for which the growth was 110% (inactive).

Consider `Nc1ccc(SSc2ccc(N)cc2)cc1`, for which the growth was 97.7% (inactive).

As for `CCN(CC)CC(C)(C)C(=O)/C=C/c1ccc(Cl)c(Cl)c1`, the growth is -43.5% (active).

With `O=C(/C=C/c1cccc(Cl)c1)c1ccccc1`, the growth is 86.8% (inactive) and 83% (inactive).

As for `O[C@H]1[C@H]2c3cc4c(cc3CN3CCC(=C[C@@H]1O)[C@H]23)OCO4`, the growth is 15.9% (inactive).

As to `O=C(Nc1ccc(F)cc1)ON=C1CCCCC1`, the growth was 111% [100 µM] (inactive).

With `COc1cc(/C=C(/C)C[N+](=O)[O-])ccc1O`, the growth is 83.2% (inactive).

In the case of `CCOC(=O)/C(=C\c1ccc(-c2ccccc2)cc1)C(C)=O`, the growth is 94.7% (inactive).

In the case of `CCC(CC)COC(=O)c1ccc(O)c(O)c1`, the growth is 86.1% (inactive).

Consider `CCCCCCCCCCCCCCCC[N+](C)(CCO)Cc1cnc[nH]1` (stereo not given), for which the growth was -41.9% (active).

Take `CCC(CCCN(CC)CCc1ccccc1)OC(=O)c1cc(OC)c(OC)c(OC)c1` (stereo not given): the growth is 90.1% (inactive).

On to `CC(C)(C)CC(C)(C)c1ccc(OCCSC(=N)N)cc1`, for which the growth is -48.5% (active).

Consider `Oc1ccc(/C=N/NC(=S)Nc2ccccc2)nc1`, for which the growth was -34.8% (active).

In the case of `COc1ccc2nc3cc(Cl)ccc3c(NCCNc3c4ccc(Cl)cc4nc4ccc(OC)cc34)c2c1`, the growth was -74.2% (active).

On to `O=C1C2=C(Nc3cc([N+](=O)[O-])ccc3N2)OC1c1c2ccccc2cc2ccccc12` (stereo not given), for which the growth is 70.1% (inactive).

On to `COC(=O)c1nc(=S)[nH]c(C(=O)OC)c1C(=O)c1ccc2ccccc2c1`, for which the growth is 112% (inactive).

For `O=C1c2ccccc2C(=O)c2sc(Nc3ccc(Cl)cc3)nc21`, the growth was -2.34% (active).

As to `CN(Cc1cnc2nc(N)nc(N)c2n1)c1ccc(C(=O)NC(CCC(=O)O)C(=O)O)cc1` (stereo not given), the growth was 10.9% (inactive).

As for `COC(=O)[C@@]12OC[C@]34[C@H]([C@@H](O)[C@@H]1O)[C@@]1(C)[C@H](O)C(=O)C=C(C)[C@@H]1C[C@H]3OC(=O)C(OC(C)=O)[C@@H]24` (stereo not given in full), the growth was -84.9% (active).

As to `CCCCCC(CCCCC)C(=O)O`, the growth was 112% (inactive).

As for `O=C1C=CC(=O)N1C1c2ccccc2-c2ccccc21`, the growth is 96.5% (inactive).

Turning to `CN(C)C(=O)SC1=C(c2c(Cl)cccc2Cl)C(=O)c2ccccc21`, the growth is 23.2% (inactive).

Still in this assay, the particulars now being: 100 µM.
Turning to `O=C(Nc1cccc(Br)c1)Oc1cccc2cccnc12`, the growth was 16% (inactive).
